Only some compounds are listed: those with a hit (about 18% of all), similar ones and a draw of the others.
TDP1 inh: TDP1 (human) enzyme inhibition; hit rate 0.28% among 350,000; recombinant TDP1, AlphaScreen DNA substrate cleavage; Potency, µM (series often up to 130 µM), for the others: top-dose activity change, negative = inhibition, most hits filed as inhibitors; also: nearly all actives have a fitted effect of over 40% in size
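Here, a 5' biotin and 3' phosphotyrosine-FITC DNA oligonucleotide reports Tdp1 activity: intact substrate bridges AlphaScreen beads, while cleavage leaves a 3' phosphate and drops signal. All incubations at room temperature.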
GCN5L2 inh: GCN5L2 (KAT2A) acetyltransferase inhibition. Q92830. GCN5L2 HAT assay, ThioGlo1 CoA-SH fluorescence. Potency, µM (highest dose often 58.9 µM), inactives show at the highest dose activity change, negative = inhibition, most hits filed as inhibitors. hit rate 0.21% among 390,000. AID 504327
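Fluorescence readout, Ex340nm/Em540nm: ThioGlo1 (50uM final) reacts with free CoA thiol released as 20nM GCN5L2 acetylates H3(1-25) peptide (75uM) using acetyl-CoA (70uM). Compound and enzyme sat 15 min beforehand; 20 min room-temperature reaction.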
PLK1 PBD inh: blocks phosphopeptide binding to human PLK1 polo-box domain; P53350; Plk1 PBD binding of FITC phosphopeptide, fluorescence polarization; Potency, µM, for the others: max response, negative = inhibition, most hits filed as inhibitors; hit rate 2.8% among 360,000; also: series mostly up to about 57 µM; nearly all actives have a fitted effect of over 65% in size
VDR inhibitor: inhibitors of human vitamin D receptor; VDR-SRC2-3 peptide fluorescence polarization, 2 h; hit rate 0.93% among 400,000; Potency, µM, without a hit: max response, negative = inhibition, actives largely listed as inhibitors
Target sequence (P11473 whole entry, looked up): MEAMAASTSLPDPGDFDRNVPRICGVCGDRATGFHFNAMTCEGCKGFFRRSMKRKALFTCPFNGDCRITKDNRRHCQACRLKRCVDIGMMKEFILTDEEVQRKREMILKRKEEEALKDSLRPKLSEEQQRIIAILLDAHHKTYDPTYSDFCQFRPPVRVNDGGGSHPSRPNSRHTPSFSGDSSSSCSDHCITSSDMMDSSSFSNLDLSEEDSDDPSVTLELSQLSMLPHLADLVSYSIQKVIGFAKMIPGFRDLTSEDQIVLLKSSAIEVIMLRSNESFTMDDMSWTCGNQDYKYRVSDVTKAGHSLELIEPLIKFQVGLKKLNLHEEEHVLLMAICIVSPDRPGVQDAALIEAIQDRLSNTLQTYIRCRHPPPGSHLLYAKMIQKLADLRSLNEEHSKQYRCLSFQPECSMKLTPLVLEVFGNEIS
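FP read-out; VDR + SRC2-3 coactivator peptide; 23 nl compound by pintool; 2 h RT incubation; reagents held at 4 deg C, protected from light.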
TDP1 cell CPT: growth inhibition of DT40 Tdp1-/-;hTDP1 cells with camptothecin (screen for TDP1 inhibitors); chicken DT40 Tdp1-/-;hTDP1 cells + 20 nM CPT, ATP luminescence, 48 h; Potency, µM (series often up to 46.2 µM), inactives show top-dose activity change, negative = growth inhibition, actives largely listed as inhibitors; hit rate 12% among 420,000; AID 686979; also: nearly all actives have a fitted effect of over 55% in size
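Cell growth measured by CellTiter-Glo luminescence after a minimum 48 h, 37 C compound exposure with 20 nM CPT in Tdp1-knockout DT40 cells stably expressing hTDP1, seeded 400/well; qHTS titration format.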
DT40 TDP1 no CPT: qHTS for Inhibitors of human tyrosyl-DNA phosphodiesterase 1 (TDP1): qHTS in cells in absence of CPT | AID 686978, 2013 | Potency, µM (highest dose often 46.2 µM), for inactives: at the top dose activity change, negative = growth inhibition, most hits filed as inhibitors | hit rate 15% among 420,000 | DT40 Tdp1-/- hTDP1 cells, no CPT, ATP luminescence, 48 h; also: nearly all actives have a fitted effect of over 55% in size
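Readout: luminescence from CellTiter-Glo after 30 min in the dark at RT. Cells: DT40 Tdp1-/- with stable hTDP1, 400/well. Exposure: compounds alone, ≥48 hr, 37 °C.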
An asterisk follows results filed as active; ? = inconclusive; nt = not tested or not shown; [ ] = remark or other dose. Calls follow the shape of the dose curve; as a rule, active = well fitted curve in the direction sought with a large enough effect; inconclusive = small, poorly fitted or top-dose-only effect, or another doubt; inactive = no such curve, though single readings can be large; an effect the other way counts as inactive or inconclusive. % is scaled to controls: 0 for no effect and ±100 for the full control effect; potency is read from the fitted curve at half-maximal effect.

SMILES | TDP1 inh | GCN5L2 inh | PLK1 PBD inh | VDR inhibitor | TDP1 cell CPT | DT40 TDP1 no CPT
COc1cccc(/C=N/Nc2nc3ccccc3[nH]2)c1O | 12.3% | -11.6% | 3.3% | -9.3% | 18.4µM* | 23.1µM*
CCCCc1c(-c2ccc(OC)c(OC)c2)ncn1CCc1ccccc1OC | nt | nt | -0.7% | nt | 5.8µM* | 5.8µM*
CCOC(=S)SCC(=O)Nc1nc(C)c(C)s1 | 3.8% | ? | ? | ? | 16.4µM* | 20.6µM*
O=C(NNC(=O)C1C2CCCCC21)c1coc(=O)c(Br)c1 (stereo not given) | 3.1% | -20.2% | -23.8% | -27.8% | 4.11µM* | 4.11µM*
COc1ccc(CCNc2ncnc3c2nnn3C)cc1OC | 5.2% | 0.4% | nt | 14.9% | ? | ?
CC[C@@H](C)[C@@H]1CN([C@@H](C)CN2CCC[C@H]2CN2C(N)=NC[C@H]2CC(C)C)C(=N)N1CCCC1CCCC1 | -6.1% | -14.0% | -5.7% | -23.0% | ? | 23.1µM*
O=C(CSc1nnc(-c2ccc(S(=O)(=O)N3CCCC3)cc2)o1)NCc1ccccc1 | 7.8% | -4.8% | -7.0% | 9.1% | 23.1µM* | 18.4µM*
Cc1cnc(-n2ncc(C(=O)NCCc3cccnc3)c2C)nc1-c1ccc(F)cc1 | nt | nt | nt | nt | -6.9%[9.04 µM] | ?
CC(=O)Nc1ccc(NS(=O)(=O)c2ccc3c(c2)CCCN3C(C)=O)cc1 | 7.7% | -17.4% | nt | 7.8% | 4.4% | 1.8%
CSc1ncc(Cl)c(C(=O)NCc2ccc(C)cc2)n1 | -8.6% | 0.0% | nt | 3.3% | -28.8% | ?
Cc1cc(/C=C/c2nc3ccccc3s2)ccc1N(C)C | nt | nt | nt | nt | 1.41µM* | 1µM*
OC1(c2ccc(OC(F)F)cc2)CSC(=Nc2cccnc2)N1C1CC1 (stereo not given) | 8.0% | -15.3% | -7.0% | 5.5% | 20.6µM* | 16.4µM*
COc1ccc(C(=O)C2CCCN(Cc3ccc4nonc4c3)C2)cc1OC (stereo not given) | 2.4% | -18.4% | -7.9% | -6.5% | -19.0% | -18.0%
CC(C)Cn1c(SCC(=O)N2CCCc3ccccc32)nc2ccccc2c1=O | nt | -11.2% | -8.6% | -7.5% | 16.4µM* | 18.4µM*
O=CN1CCCN(Cc2nc(-c3cccc(Cl)c3)no2)CC1 | 2.7% | 5.4% | -1.0% | 3.0% | -15.6% | 0.8%
COc1cc(C(=O)Nc2ccc3c(c2)N(C2CCCC2)C(=O)c2ccccc2S3)cc(OC)c1OC | 0.5% | -13.0% | nt | 14.9% | ? | ?
O=C(NC1CCCC1)c1ccc2c(=O)n(Cc3ccccc3)c(SCc3ccc([N+](=O)[O-])cc3)nc2c1 | 8.8% | 1.5% | nt | -2.8% | ? | -15.2%
COc1cccc(/C=C2\Oc3cc(OC(=O)N4CCOCC4)ccc3C2=O)c1 | -1.4% | 1.3% | -9.5% | -10.0% | ? | ?
COc1ccc(S(=O)(=O)N2CCOCC2)cc1N=Nc1sc(N)nc1-c1ccccc1 | 8.1% | -4.3% | -18.6% | -20.8% | -29.7% | 2.31µM*
Cc1cc(Cl)ccc1NC(=S)NCCC(c1ccccc1)c1ccccc1 | 3.1% | -3.3% | -8.2% | -14.4% | 15.8µM* | 15.8µM*
CCc1ccccc1N(c1nc(-c2ccc(OC)c(OC)c2)no1)c1nc(-c2ccc(OC)c(OC)c2)no1 | -3.8% | -1.6% | nt | -4.6% | 1.7% | 5.9%
Oc1c(Cl)cc(Cl)cc1C=Nc1ccc(N2CCOCC2)cc1 | nt | -12.8% | 13.5% | 44.7µM* | 4.1% | -4.6%
CCCCOc1ccc(S(=O)(=O)NCc2csc(-c3ccc(OC)cc3)n2)cc1 | 0.0% | -6.5% | nt | -8.3% | ? | ?
Cc1nc(CNC(=O)c2cc(COc3ccc(F)cc3Cl)on2)cs1 | 2.7% | 1.4% | 9.9% | -2.2% | ? | ?

Screening results: PubChem BioAssay, National Center for Advancing Translational Sciences (NCATS)
